Measured values: PubChem BioAssay (NCATS)
Inconclusive results are not listed. A call without a number means that no potency is given here. Calls of active or inactive are those of the source. Unless noted, calls come from the whole dose curve; as a rule, active = well fitted curve in the direction sought with a large enough effect; inconclusive = small, poorly fitted or top-dose-only effect, or another doubt; inactive = no such curve, though single readings can be large; an effect the other way counts as inactive or inconclusive.

Legend:
[1] = biological target: Glucocorticoid receptor (Homo sapiens) (UniProt P04150); assay: GR-GFP Redistribution (AID 450;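 active = compounds whose dose series gives a full or clear partial fitted curve of increased nuclear translocation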; note: potency is the fitted concentration of half-maximal effect); conditions: U2OS GR-GFP nuclear translocation, laser cytometry, 2 h
Sequence of Glucocorticoid receptor (Homo sapiens) (P04150 whole entry, looked up, the tested form may be a part): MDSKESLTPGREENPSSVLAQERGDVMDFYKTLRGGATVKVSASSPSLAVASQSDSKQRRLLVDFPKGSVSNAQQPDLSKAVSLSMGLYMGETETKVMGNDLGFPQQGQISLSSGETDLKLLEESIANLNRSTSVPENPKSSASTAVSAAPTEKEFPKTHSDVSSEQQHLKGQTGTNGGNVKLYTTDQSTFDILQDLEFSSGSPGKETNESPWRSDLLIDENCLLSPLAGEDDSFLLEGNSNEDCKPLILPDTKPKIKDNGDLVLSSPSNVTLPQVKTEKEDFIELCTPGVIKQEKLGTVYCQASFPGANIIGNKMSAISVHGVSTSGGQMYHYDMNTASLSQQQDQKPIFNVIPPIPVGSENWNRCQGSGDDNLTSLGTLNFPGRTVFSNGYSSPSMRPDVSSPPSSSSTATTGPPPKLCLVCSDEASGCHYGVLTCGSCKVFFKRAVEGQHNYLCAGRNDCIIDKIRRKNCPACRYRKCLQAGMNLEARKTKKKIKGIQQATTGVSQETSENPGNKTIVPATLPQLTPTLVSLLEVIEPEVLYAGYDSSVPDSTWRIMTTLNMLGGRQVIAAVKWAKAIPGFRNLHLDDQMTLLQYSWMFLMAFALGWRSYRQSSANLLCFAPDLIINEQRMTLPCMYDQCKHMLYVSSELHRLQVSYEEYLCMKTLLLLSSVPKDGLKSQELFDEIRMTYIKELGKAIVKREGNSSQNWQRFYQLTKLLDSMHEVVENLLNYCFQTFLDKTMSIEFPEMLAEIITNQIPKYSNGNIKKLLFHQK

[2] = biological target: Mitogen-activated protein kinase 10 (Mus musculus) (UniProt Q61831); assay: JNK3 AlphaScreen Assay (AID 530; active = well fitted curve in either direction with a large enough effect, not every such curve was filed as active;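 note: kinase came from lysate of stimulated human HepG2 cells; signal reports phosphorylation of biotinylated GST-cJun 1-79 at Ser73 with 10 µM ATP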); conditions: JNK3 lysate, c-Jun phosphorylation; series mostly up to 57.1 µM
In short: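 Compound titrations were preincubated 15 minutes at room temperature with substrate, antibody and pre-activated JNK3-containing HepG2 lysate. Reactions were started with 10 uM ATP and stopped with EDTA-containing bead buffer for AlphaScreen detection.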

[3] = qHTS Assay for Lipid Storage Modulators (AID 1519; calls by dose curve); conditions: Drosophila S3 cells, BODIPY lipid droplet/cell ratio, laser cytometry, cells loaded with oleic acid; for activity change, negative = inhibition: at 57.5 µM (top of the series)
In short: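 Cells seeded at 5,000 per well were treated with compounds over a concentration series and loaded with oleic acid (400 uM, as added). Lipid droplet fluorescence (488 nm excitation, 500-530 nm channel) was read by laser-scanning cytometry and normalized to 20 uM Triacsin C.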

[4] = biological target: Ubiquitin carboxyl-terminal hydrolase 1 (Homo sapiens) (UniProt O94782); assay: Inhibitors of USP1/UAF1: Pilot qHTS (AID 504865); conditions: purified USP1/UAF1, Ub-rhodamine cleavage fluorescence; series mostly up to 114 µM;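 note: rhodamine fluorescence freed from ubiquitin-rhodamine substrate followed over time; top concentration of the series differs between compounds; nearly all actives have a fitted effect of over 35% in size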
Sequence of Ubiquitin carboxyl-terminal hydrolase 1 (Homo sapiens) (O94782 whole entry, looked up): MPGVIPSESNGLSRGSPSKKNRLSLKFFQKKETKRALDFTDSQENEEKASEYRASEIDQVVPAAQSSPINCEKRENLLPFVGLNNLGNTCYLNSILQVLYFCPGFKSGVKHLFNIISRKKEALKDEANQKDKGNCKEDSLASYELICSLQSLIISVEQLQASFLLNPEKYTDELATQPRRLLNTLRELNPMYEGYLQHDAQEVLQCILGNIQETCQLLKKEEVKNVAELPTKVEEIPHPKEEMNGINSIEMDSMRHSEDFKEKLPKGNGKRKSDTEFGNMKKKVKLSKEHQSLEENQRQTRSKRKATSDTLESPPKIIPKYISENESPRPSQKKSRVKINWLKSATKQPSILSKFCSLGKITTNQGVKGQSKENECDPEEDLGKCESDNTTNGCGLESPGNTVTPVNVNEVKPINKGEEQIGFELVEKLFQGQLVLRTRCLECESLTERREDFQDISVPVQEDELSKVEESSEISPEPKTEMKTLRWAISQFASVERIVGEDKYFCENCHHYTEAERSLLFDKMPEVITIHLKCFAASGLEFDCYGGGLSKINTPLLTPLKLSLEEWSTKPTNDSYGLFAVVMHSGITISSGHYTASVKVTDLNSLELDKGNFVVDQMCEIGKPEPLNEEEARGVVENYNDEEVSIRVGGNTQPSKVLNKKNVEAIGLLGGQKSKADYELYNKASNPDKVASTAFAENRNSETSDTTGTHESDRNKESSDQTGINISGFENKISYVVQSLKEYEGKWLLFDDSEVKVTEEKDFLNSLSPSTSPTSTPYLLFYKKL
In short: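 Enzyme-free wells gave the negative control, while test wells held 1nM USP1/UAF1 preincubated with compound for 15 min at room temperature. Ub-Rho at 150nM final started the reaction, and fluorescence at 480/540 nm was recorded kinetically.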

[5] = biological target: DNA dC->dU-editing enzyme APOBEC-3G (Homo sapiens) (UniProt Q9HC16); assay: qHTS for inhibitors of Vif-A3G interactions: Validation (AID 588379); conditions: Vif-A3G protein interaction assay; series mostly up to 46.1 µM
Sequence of DNA dC->dU-editing enzyme APOBEC-3G (Homo sapiens) (Q9HC16 whole entry, looked up): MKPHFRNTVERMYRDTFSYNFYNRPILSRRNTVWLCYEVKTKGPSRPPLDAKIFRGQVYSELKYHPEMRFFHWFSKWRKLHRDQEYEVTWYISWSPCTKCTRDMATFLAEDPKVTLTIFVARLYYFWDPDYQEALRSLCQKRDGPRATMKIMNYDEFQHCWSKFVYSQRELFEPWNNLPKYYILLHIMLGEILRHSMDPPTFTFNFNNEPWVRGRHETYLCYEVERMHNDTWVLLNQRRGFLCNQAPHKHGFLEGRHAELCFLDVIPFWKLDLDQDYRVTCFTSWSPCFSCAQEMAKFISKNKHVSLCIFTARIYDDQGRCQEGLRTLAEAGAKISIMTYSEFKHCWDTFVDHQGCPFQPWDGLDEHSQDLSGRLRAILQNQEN
In short: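 HeLa cells stably expressing Vif and A3G-eYFP, 700 cells/well, incubated overnight at 37 deg C, then exposed to compound overnight at 37 deg C. Inhibition of Vif-mediated degradation read as increased yellow fluorescence (Ex 488/Em 500-530) by laser-scanning cytometry.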

[6] = system: Zika virus NS2B-NS3 protease; assay: Primary screen GU AMC qHTS for Zika virus inhibitors (AID 1347154); conditions: Zika NS2B-NS3 unlinked protease, AMC fluorogenic substrate; series mostly up to 54.1 µM; note: nearly all actives have a fitted effect of over 70% in size
In short: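 Fluorogenic AMC-substrate cleavage by noncovalent NS2B-NS3 protease complex (25 nM, pH 8.0 Tris buffer with Tween 20) followed for 15 minutes at room temperature (~20% conversion). Percent inhibition from ex340/em450 signal change, fitted by 4-parameter Hill equation.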

[7] = Primary qHTS for small molecule stabilizers of the endoplasmic reticulum resident proteome: Secreted ER Calcium Modulated Protein (SERCaMP) assay (AID 1508630); conditions: SH-SY5Y GLuc-SERCaMP (Gaussia luciferase released on ER calcium loss) secretion, thapsigargin, luminescence; series mostly up to 38.4 µM
In short: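 GLuc-SERCaMP-expressing SH-SY5Y cells, pretreated 16 h with compound, are challenged with thapsigargin to empty ER calcium stores; after 4 h, coelenterazine is added directly to the medium and luminescence is imaged.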

[8] = AP1 Signaling Pathway (AID 357; active = well fitted curve in either direction with a large enough effect, not every such curve was filed as active;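 note: ME-180 reporter cells stimulated with EGF at its EC50 level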); conditions: ME-180 AP-1-bla reporter, EGF-induced, beta-lactamase ratio, 5 h; series mostly up to 38 µM
In short: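 Cells are seeded overnight, exposed to compound titrations and an EC50 level of EGF for 5 hours at 37 °C, then loaded with CCF4 dye for 2.5 hours. Beta-lactamase activity under the AP-1 element is read as a blue/green ratio.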

[9] = biological target: Cytochrome P450 1A2 (Homo sapiens) (UniProt P05177); assay: p450-cyp1a2 (AID 410; calls by dose curve); conditions: recombinant CYP1A2, luciferin-ME demethylation, luminescence; series mostly up to 57 µM
In short: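 Luminescent readout of luciferin formed from Luciferin-ME by human CYP1A2; data normalized against complete inhibition by 57 uM furafylline. Enzyme 20nM, substrate 100uM at Km, 100mM KPO4 buffer, 60 min reaction at room temperature.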

[10] = NFAT Signaling Pathway (AID 444; active = well fitted curve in either direction with a large enough effect, not every such curve was filed as active;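 note: carbachol stimulus at about its EC50 of 1 µM final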); conditions: Jurkat NFAT-bla M1, carbachol, beta-lactamase ratio, 5 h; at 38 µM (top of the series)
In short: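 Read-out: CCF4 FRET ratio (460 nm/530 nm) after 1 h RT dye loading, used for %activity and AC50 from titration series. Cells: Jurkat NFAT-β-lactamase/M1 line, treated with compound plus 1 uM carbachol for 5 h, 37 °C.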

[11] = Stat Signaling Pathway (AID 446; active = well fitted curve in either direction with a large enough effect, not every such curve was filed as active;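 note: ME-180 cervical cancer cells given 40 pM IL-6 alongside compound; SIE-controlled beta-lactamase reporter measured as 460/530 nm FRET emission ratio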); conditions: ME-180 (cervical carcinoma) SIE beta-lactamase reporter, IL-6 stimulated, 5 h; series mostly up to 38 µM
In short: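 IL-6/STAT signaling read in ME-180 cells via an SIE beta-lactamase reporter. Stimulus was 40 pM IL-6 (its AC50) for 5 hrs, so both activation and inhibition register.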

[12] = biological target: Glucocorticoid receptor (Homo sapiens) (UniProt P04150); assay: GR-EFC Redistribution (AID 451; calls by dose curve; note: potency is the fitted concentration of half-maximal effect); conditions: CHO-K1 GR-EFC translocation, beta-gal luminescence, 2 h
In short: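 Translocation of GR-ED fusion to nuclear EA restores b-gal, read by luminescence after 1 h room-temperature detection. Engineered CHO-K1 biosensor cells, 1,000/well, exposed 2 h at 37 C to titrations up to 46 uM final.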

[13] = biological target: 3',5'-cyclic-AMP phosphodiesterase 4B (Homo sapiens) (UniProt Q07343); assay: qHTS Assay for Inhibitors of PDE-IV (AID 607; active = well fitted activation curve with a large enough effect in the main read-out, with a control signal flat, not every such curve was filed as active); conditions: HEK293 ACTOne CNG channel cells, membrane potential fluorescence; series mostly up to 22.9 µM
Sequence of 3',5'-cyclic-AMP phosphodiesterase 4B (Homo sapiens) (Q07343 whole entry, looked up): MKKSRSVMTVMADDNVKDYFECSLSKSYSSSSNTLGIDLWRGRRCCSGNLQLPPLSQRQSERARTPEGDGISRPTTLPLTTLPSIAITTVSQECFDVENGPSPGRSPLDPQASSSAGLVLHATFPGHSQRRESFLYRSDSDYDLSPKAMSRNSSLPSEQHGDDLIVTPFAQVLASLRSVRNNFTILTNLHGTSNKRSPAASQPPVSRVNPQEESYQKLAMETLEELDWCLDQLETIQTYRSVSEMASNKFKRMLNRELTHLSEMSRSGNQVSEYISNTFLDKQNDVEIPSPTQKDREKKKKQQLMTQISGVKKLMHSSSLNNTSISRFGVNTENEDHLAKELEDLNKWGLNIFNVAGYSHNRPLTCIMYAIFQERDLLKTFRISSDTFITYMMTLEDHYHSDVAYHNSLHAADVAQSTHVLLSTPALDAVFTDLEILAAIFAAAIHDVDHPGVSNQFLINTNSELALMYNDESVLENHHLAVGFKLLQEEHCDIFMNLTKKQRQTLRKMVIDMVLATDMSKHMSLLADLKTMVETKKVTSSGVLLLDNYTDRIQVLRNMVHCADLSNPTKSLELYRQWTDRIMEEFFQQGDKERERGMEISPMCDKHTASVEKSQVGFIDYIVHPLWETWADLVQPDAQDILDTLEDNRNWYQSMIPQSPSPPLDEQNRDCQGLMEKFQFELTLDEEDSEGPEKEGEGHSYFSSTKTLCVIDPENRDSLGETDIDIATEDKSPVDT
In short: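 Live HEK293 cells with a modified cyclic nucleotide-gated (CNG) channel report intracellular cAMP via membrane-potential dye fluorescence (ex 535/em 590 nm). Endogenous PDE-IV was targeted. Compounds were tested at up to 22.9 uM final; RO 20-1724 100 uM served as control.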

[14] = biological target: Cytochrome P450 2C9 (Homo sapiens) (UniProt P11712); assay: qHTS Assay for Inhibitors and Substrates of Cytochrome P450 2C9 (AID 883); conditions: recombinant CYP2C9, luciferin-H luminescence, 60 min; series mostly up to 57.1 µM; note: nearly all actives have a fitted effect of over 60% in size
Sequence of Cytochrome P450 2C9 (Homo sapiens) (P11712 whole entry, looked up): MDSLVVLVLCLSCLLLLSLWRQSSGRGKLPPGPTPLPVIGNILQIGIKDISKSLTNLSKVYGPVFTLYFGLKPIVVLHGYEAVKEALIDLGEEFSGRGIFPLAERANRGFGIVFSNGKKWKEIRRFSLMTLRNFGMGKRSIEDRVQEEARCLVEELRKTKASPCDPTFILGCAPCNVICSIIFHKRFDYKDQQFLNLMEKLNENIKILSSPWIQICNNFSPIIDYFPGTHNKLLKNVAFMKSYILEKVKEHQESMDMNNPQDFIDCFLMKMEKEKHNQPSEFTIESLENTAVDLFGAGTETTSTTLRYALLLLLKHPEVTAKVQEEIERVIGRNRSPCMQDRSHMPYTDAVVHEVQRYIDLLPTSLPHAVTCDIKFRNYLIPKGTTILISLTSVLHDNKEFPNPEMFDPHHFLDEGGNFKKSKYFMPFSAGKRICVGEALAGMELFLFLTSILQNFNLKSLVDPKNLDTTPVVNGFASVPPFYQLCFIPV
In short: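 Inhibition of CYP2C9 is scored as loss of luminescence, with 57uM sulphaphenazole defining 100% inhibition. Substrate Luciferin-H is used at 100uM, equal to its KM; enzyme at 10nM in 25mM KPO4, 60 min at 37C with NADPH regeneration.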

[15] = biological target: Cytochrome P450 2D6 (Homo sapiens) (UniProt P10635); assay: qHTS Assay for Inhibitors and Substrates of Cytochrome P450 2D6 (AID 891); conditions: recombinant CYP2D6, luciferin-ME EGE luminescence; series mostly up to 57.1 µM;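 note: luciferin methyl ether substrate demethylated by CYP2D6 with NADPH regeneration; nearly all actives have a fitted effect of over 60% in size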
In short: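 Human CYP2D6 (5 nM) with 30 uM Luciferin-ME EGE (at Km) in 100 mM KPO4, compound preincubated 10 min, then NADPH regeneration system for 60 min at room temperature. Luciferin read by luminescence; normalized to 1.43 uM quinidine.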

[16] = biological target: Cytochrome P450 2C19 (Homo sapiens) (UniProt P33261); assay: qHTS Assay for Inhibitors and Substrates of Cytochrome P450 2C19 (AID 899); conditions: recombinant CYP2C19, luciferin-H EGE luminescence; series mostly up to 57.1 µM; note: nearly all actives have a fitted effect of over 60% in size
In short: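 5nM enzyme + 10uM Luciferin-H EGE (=KM), 50mM KPO4; cpd pin-transferred, 10 min 37C; NADPH regen, 60 min 37C; stopped w/ luciferin detection reagent, 20 min; luminescence. Normalized to 57uM ketoconazole (AC100).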

[17] = qHTS Assay for Identification of Small Molecule Agonists for Thrombopoietin (TPO) Signaling Pathway (AID 917); conditions: TPO signaling pathway reporter cells, agonist qHTS; series mostly up to 38.5 µM
In short: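 IL-3-dependent murine pro-B Ba/F3 cells, stably transfected with human TPO receptor and GpIIb-promoter luciferase, are incubated 24 hrs at 37 C with test compound and 26 pM TPO; luciferase signal is read after 10 min at room temperature.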

[18] = biological target: Muscarinic acetylcholine receptor M1 (Rattus norvegicus) (UniProt P08482); assay: qHTS Assay for Antagonists of Acetylcholine Muscarinic M1 Receptor: Kinetic Measurement of Intracellular Calcium Response (AID 943); conditions: M1-expressing cells, kinetic intracellular calcium fluorescence; series mostly up to 35.3 µM;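 note: Fluo-4 calcium signal as peak divided by basal fluorescence over 4 min; nearly all actives have a fitted effect of over 75% in size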
Sequence of Muscarinic acetylcholine receptor M1 (Rattus norvegicus) (P08482 whole entry, looked up): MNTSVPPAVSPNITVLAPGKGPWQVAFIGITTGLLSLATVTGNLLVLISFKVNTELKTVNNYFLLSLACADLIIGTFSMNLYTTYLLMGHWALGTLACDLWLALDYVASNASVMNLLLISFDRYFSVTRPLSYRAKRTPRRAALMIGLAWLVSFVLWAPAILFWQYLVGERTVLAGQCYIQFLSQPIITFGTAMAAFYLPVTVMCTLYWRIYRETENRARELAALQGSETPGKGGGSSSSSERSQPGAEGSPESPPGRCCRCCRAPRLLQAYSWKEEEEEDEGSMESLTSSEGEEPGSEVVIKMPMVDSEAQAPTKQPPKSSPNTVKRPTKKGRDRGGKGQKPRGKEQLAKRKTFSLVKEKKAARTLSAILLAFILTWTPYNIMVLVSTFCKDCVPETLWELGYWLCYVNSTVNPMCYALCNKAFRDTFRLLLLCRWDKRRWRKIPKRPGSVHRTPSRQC
In short: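 Rat M1-CHO cells, 2000/well, overnight → Fluo-4 no-wash dye with probenecid, 1 h 37C → compound 10 min, room temp → basal read 6 s → carbachol EC80 (100 nM) → 4 min kinetic read; peak/basal.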

[19] = biological target: Muscarinic acetylcholine receptor M1 (Rattus norvegicus) (UniProt P08482); assay: qHTS Assay for Antagonists of Acetylcholine Muscarinic M1 Receptor: Measurement of IP-One Response (AID 944); conditions: CHO-M1 cells, IP-One HTRF, antagonist mode; series mostly up to 46.1 µM; note: nearly all actives have a fitted effect of over 75% in size
In short: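 M1-CHO (rat), 2000 cells/well, overnight recovery; cpd 10 min; carbachol EC80 (200 nM), 30 min, HEPES buffer + 50 mM LiCl pH 7.4; IP-One HTRF, Ex 337, Em 620/665 nm.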

[20] = biological target: Pyruvate kinase (Leishmania mexicana) (UniProt Q27686); assay: qHTS Validation Assay for Inhibitors of Leishmania Mexicana Pyruvate Kinase (AID 945); conditions: purified L. mexicana pyruvate kinase, enzyme activity, E451W mutant enzyme; series mostly up to 57.5 µM
Sequence of Pyruvate kinase (Leishmania mexicana) (Q27686 2-499 E452W): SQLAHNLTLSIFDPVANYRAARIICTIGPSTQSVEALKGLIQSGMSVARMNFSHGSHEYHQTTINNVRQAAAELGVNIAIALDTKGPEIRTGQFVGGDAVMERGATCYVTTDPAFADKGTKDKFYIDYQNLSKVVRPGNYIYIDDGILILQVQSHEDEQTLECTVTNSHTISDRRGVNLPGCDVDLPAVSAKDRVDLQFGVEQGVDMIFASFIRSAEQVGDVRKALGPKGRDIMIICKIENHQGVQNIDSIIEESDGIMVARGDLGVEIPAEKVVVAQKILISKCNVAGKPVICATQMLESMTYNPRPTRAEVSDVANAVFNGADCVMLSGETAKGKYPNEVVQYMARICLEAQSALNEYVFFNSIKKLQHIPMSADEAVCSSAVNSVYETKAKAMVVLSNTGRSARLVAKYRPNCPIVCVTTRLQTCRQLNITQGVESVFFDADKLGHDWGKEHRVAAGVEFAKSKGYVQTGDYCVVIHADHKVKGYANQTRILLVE
In short: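 Mutant LmPYK (E451W), 0.2 nM, plus 0.5 mM PEP and 0.1 mM ADP in 50 mM imidazole pH 7.2 containing 0.01% Tween 20 and 0.05% BSA. Incubated 1 h at room temperature; luminescence via PKLight, normalized to DMSO.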

[21] = biological target: Pyruvate kinase PKM (Homo sapiens) (UniProt P14618); assay: qHTS Assay for Activators of Human Muscle Pyruvate Kinase (AID 954; active = well fitted curve in the direction sought with a large enough effect, not every such curve was filed as active); conditions: purified human muscle pyruvate kinase, luciferase-coupled luminescence, 1 h; series mostly up to 57.5 µM
In short: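 Enzyme was run at intermediate activity so both inhibitors and activators could be detected. ATP formed from ADP and PEP by 0.1 nM human PKM2 during a 1 h room-temperature incubation was quantified by coupled luciferase luminescence.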

[22] = biological target: Alpha-galactosidase (Coffea arabica) (UniProt Q42656); assay: Counterscreen for Glucocerebrosidase Inhibitors: qHTS Assay for Coffee Bean alpha-Galactosidase at pH 4.5 (AID 957); conditions: purified coffee bean alpha-galactosidase, fluorogenic substrate; series mostly up to 76.9 µM
Sequence of Alpha-galactosidase (Coffea arabica) (Q42656 whole entry, looked up): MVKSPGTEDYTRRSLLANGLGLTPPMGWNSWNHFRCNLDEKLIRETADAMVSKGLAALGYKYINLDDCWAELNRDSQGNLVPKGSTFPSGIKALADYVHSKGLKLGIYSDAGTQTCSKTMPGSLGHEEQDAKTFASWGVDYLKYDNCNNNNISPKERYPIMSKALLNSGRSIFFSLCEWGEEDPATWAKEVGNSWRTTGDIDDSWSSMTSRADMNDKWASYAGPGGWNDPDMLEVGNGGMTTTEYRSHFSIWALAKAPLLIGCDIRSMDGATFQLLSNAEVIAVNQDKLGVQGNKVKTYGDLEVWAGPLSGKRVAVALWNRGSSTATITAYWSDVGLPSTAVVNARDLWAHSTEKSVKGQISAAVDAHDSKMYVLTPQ
In short: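 Coffee bean alpha-galactosidase 2 nM, substrate 4-MU-alpha-Gal 80 uM, pH 4.5 citrate/Tween-20, 20 min RT. Cpd titration 0.7 nM–77 uM. Stop pH 10, fluorescence 365/440 nm; Hill-equation AC50.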

[23] = biological target: Alpha-galactosidase A (Homo sapiens) (UniProt P06280); assay: Counterscreen for Glucocerebrosidase Inhibitors: qHTS Assay for Human alpha-Galactosidase at pH 4.5 (AID 992); conditions: purified enzyme, fluorogenic substrate; series mostly up to 76.9 µM
Sequence of Alpha-galactosidase A (Homo sapiens) (P06280 whole entry, looked up): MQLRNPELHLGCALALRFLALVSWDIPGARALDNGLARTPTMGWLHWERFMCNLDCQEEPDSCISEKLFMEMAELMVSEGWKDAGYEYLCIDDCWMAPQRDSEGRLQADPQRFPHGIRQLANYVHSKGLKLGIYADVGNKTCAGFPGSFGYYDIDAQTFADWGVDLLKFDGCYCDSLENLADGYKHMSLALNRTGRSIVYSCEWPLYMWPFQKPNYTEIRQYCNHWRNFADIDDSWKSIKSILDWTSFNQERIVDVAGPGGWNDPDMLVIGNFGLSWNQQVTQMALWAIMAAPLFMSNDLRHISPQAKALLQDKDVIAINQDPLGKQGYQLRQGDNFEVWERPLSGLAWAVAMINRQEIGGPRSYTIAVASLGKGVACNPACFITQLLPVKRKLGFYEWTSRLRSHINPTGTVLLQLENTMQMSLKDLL
In short: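 Read-out is 4-methylumbelliferone fluorescence (365 nm excitation, 440 nm emission) after a pH 10 NaOH/glycine stop. Reactions held 2 nM enzyme and 80 uM substrate at pH 4.5 for 20 min at room temperature.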

[24] = biological target: alpha-glucosidase (Oryza sativa, rice) (UniProt Q653V4); assay: Counterscreen for Glucocerebrosidase Inhibitors: qHTS Assay for Rice alpha-Glucosidase at pH 5.0 (AID 997); conditions: rice alpha-glucosidase enzyme activity; series mostly up to 76.9 µM
In short: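 Rice alpha-glucosidase (4 nM final) with 400 uM 4-methylumbelliferyl-alpha-D-glucopyranoside in citrate buffer pH 5.0, 20 min at room temperature, stopped at pH 10; fluorescence 365/440 nm, compounds 0.7 nM–77 uM, AC50 from Hill fits.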

[25] = biological target: Alpha-galactosidase (Coffea arabica) (UniProt Q42656); assay: Counterscreen for Glucocerebrosidase Inhibitors: qHTS Assay for Coffee Bean alpha-Galactosidase at pH 5.9 (AID 998); conditions: coffee bean alpha-galactosidase enzyme assay; series mostly up to 76.9 µM
In short: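 Compounds were titrated from 0.7 nM to 77 uM against green coffee bean alpha-galactosidase (2 nM) using 80 uM fluorogenic 4-methylumbelliferyl substrate. After 20 min at room temperature, reactions were stopped at pH 10 and read by fluorescence.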

[26] = measured here: cell count channel max response
[27] = measured here: lipid channel max response

In the case of `C[C@](N)(CCP(=O)(O)O)C(=O)O`, the Potency [1] is reported as > 46 µM (inactive), the outcome [2] is reported as “inactive” and the activity change, negative = inhibition [3] is reported as 6.09% (inactive). The max response [3, 26] was -23.4%, the max response [3, 27] was -20.7% and the Potency [4] was “inactive”. For the same molecule, the Potency [5] was “inactive”, the Potency [6] was “inactive” and the Potency [7] was “inactive”.

With `N[C@H](CP(=O)(O)O)C(=O)O` the outcome [8] was “inactive”, the Potency [9] was “inactive” and the activity change, negative = inhibition [10] was 5.18% (inactive). For the same molecule, the outcome [11] was “inactive”, the Potency [1] was > 46 µM (inactive) and the Potency [12] was > 46 µM (inactive). The outcome [2] was “inactive”, the Potency [13] was “inactive” and the Potency [14] was “inactive”. The Potency [15] was “inactive”, the Potency [16] was “inactive” and the outcome [17] was “inactive”. The Potency [18] was “inactive”, the Potency [19] was “inactive” and the outcome [20] was “inactive”. The outcome [21] was “inactive”, the outcome [22] was “inactive” and the outcome [23] was “inactive”. For the same molecule, the outcome [24] was “inactive”, the outcome [25] was “inactive” and the activity change, negative = inhibition [3] was -5.82% (inactive). For the same molecule, the max response [3, 26] was 12.7%, the max response [3, 27] was 11.5% and the Potency [5] was “inactive”. For the same molecule, the Potency [6] was “inactive” and the Potency [7] was “inactive”.
